According to PubChem BioAssay (EPA / NIEHS):
Calls of active or inactive are those of the source. Rule for the calls: active = hit-call score of the fitted dose curve at least 0.9, where 1 is the maximum; inactive = score below 0.9.

Key:
[1] = read-out: Vascular cell adhesion molecule 1 (VCAM1), VCAM1 (gene 7412); experiment: BSK_4H_VCAM1: BioMAP Diversity Plus: 4H Assay for Vascular cell adhesion molecule 1 (VCAM1) Biomarker Activity (AID 2283033); settings: primary human endothelial cells (HUVEC); actives raise or lower the signal
Outline: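 In this human endothelial (HUVEC) system, biomarker ELISA was run 24 h after compound addition, and total protein in parallel wells was assessed by SRB at 560 nm; DMSO served as negative control.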

[2] = read-out: Interferon-gamma inducible Protein 10 (IP10), CXCL10 (gene 3627); experiment: BSK_BE3C_IP10: BioMAP Diversity Plus: BE3C Assay for Interferon-gamma inducible Protein 10 (IP10) Biomarker Activity (AID 2283034); settings: primary human bronchial epithelial cells; actives raise or lower the signal
Outline: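 BE3C cells (human bronchial epithelial, primary); 24 h exposure; ELISA for IP-10; DMSO-referenced bidirectional fit.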

[3] = read-out: Monokine induced gamma interferon (MIG), CXCL9 (gene 4283); experiment: BSK_BE3C_MIG: BioMAP Diversity Plus: BE3C Assay for Monokine induced gamma interferon (MIG) Biomarker Activity (AID 2283035); settings: primary human bronchial epithelial cells; actives raise or lower the signal
Outline: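 hu bronchial epithelial 1° cells, 24 h cpd; MIG by ELISA; bidirectional fit, DMSO = baseline.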

[4] = read-out: Transforming growth factor beta 1 (TGFb1), TGFB1 (gene 7040); experiment: BSK_BE3C_TGFb1: BioMAP Diversity Plus: BE3C Assay for Transforming growth factor beta 1 (TGFb1) Biomarker Activity (AID 2283036); settings: primary human bronchial epithelial cells; actives raise or lower the signal
Outline: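 TGF-b1 measured via ELISA, 24 h after chemical dosing of human bronchial epithelial cells (BE3C). Overt cytotoxicity assessed in parallel by SRB (0.1%, TCA-fixed, 560 nm); analysis bidirectional relative to DMSO.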

[5] = read-out: Plasminogen activator inhibitor-1 (PAI1), SERPINE1 (gene 5054); experiment: BSK_BE3C_PAI1: BioMAP Diversity Plus: BE3C Assay for Plasminogen activator inhibitor-1 (PAI1) Biomarker Activity (AID 2283037); settings: primary human bronchial epithelial cells; actives raise or lower the signal
Outline: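 In this multiplexed primary-cell system, bronchial epithelial cells receive test chemical and are sampled at 24 h. PAI-1 is read by ELISA, with DMSO serving as negative control for bidirectional fitting.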

[6] = read-out: urokinase plasminogen activator (uPA), PLAU (gene 5328); experiment: BSK_BE3C_uPA: BioMAP Diversity Plus: BE3C Assay for urokinase plasminogen activator (uPA) Biomarker Activity (AID 2283038); settings: primary human bronchial epithelial cells; actives raise or lower the signal
Outline: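 Primary human bronchial epithelial cells, uPA measured by ELISA 24 h after dosing. Bidirectional change relative to DMSO; cytotoxicity checked in parallel cultures by sulforhodamine B total-protein staining.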

[7] = read-out: Urokinase-type plasminogen activator receptor (uPAR), PLAUR (gene 5329); experiment: BSK_BE3C_uPAR: BioMAP Diversity Plus: BE3C Assay for Urokinase-type plasminogen activator receptor (uPAR) Biomarker Activity (AID 2283039); settings: primary human bronchial epithelial cells; actives raise or lower the signal
Outline: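 Chemically treated human bronchial epithelial cells (lung primary) are assayed for uPAR by ELISA after 24 h, with data fitted in both directions using DMSO as negative control.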

[8] = read-out: Interleukin-6 (IL6), IL6 (gene 3569); experiment: BSK_CASM3C_IL6: BioMAP Diversity Plus: CASM3C Assay for Interleukin-6 (IL6) Biomarker Activity for (AID 2283040); settings: primary human coronary artery smooth muscle cells; actives raise or lower the signal
[9] = read-out: Tissue plasminogen activator (tPA), PLAT (gene 5327); experiment: BSK_BE3C_tPA: BioMAP Diversity Plus: BE3C Assay for Tissue plasminogen activator (tPA) Biomarker Activity (AID 2283041); settings: primary human bronchial epithelial cells; actives raise or lower the signal
Outline: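 Using human lung primary bronchial epithelial cells, tPA was measured by ELISA 24 h after dosing; data fitted relative to DMSO.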

[10] = read-out: Interleukin-8 (IL8), CXCL8 (gene 3576); experiment: BSK_CASM3C_IL8: BioMAP Diversity Plus: CASM3C Assay for Interleukin-8 (IL8) Biomarker Activity (AID 2283042); settings: primary human coronary artery smooth muscle cells; actives raise or lower the signal;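 note: IL-8 protein level quantified by ELISA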

Measured: AC50

CC(=O)NC1(c2cccc(F)c2)CCN(CC[C@@]2(c3ccc(Cl)c(Cl)c3)CN(c3ccccc3)C(=O)CO2)CC1
inactive: [4] | [10]
active: [1] 27.8 µM | [2] 26 µM | [3] 26.9 µM | [5] 16.6 µM | [6] 16.6 µM | [7] 16.6 µM | [8] 8.45 µM | [9] 16.6 µM

Cc1cc(CCN2CCN(c3nsc4ccccc34)CC2)cc2c1NC(=O)CC2(C)C
active: [1] 22.3 µM | [2] 30.4 µM | [3] 34.4 µM | [4] 27.2 µM | [5] 32.6 µM | [6] 31.3 µM | [7] 31.2 µM | [9] 25.8 µM | [10] 35.4 µM

c1ccc2cc3c(ccc4ccccc43)cc2c1
active: [5] 3.97 µM
inactive: all other assays above

Cc1oc(-c2ccccc2)nc1CCOc1ccc(C[C@H](Nc2ccccc2C(=O)c2ccccc2)C(=O)O)cc1
inactive: [9] | [10]
active: [1] 33.5 µM | [2] 2.55 µM | [3] 4.79 µM | [4] 5.06 µM | [5] 5.29 µM | [6] 1.8 µM | [7] 3.63 µM | [8] 29.9 µM

CCCCCCCCCCCCc1ccccc1S(=O)(=O)O
active: [2] 6.21 µM | [3] 30.1 µM | [4] 8.96 µM | [5] 8.94 µM | [6] 13.9 µM | [7] 14.2 µM | [9] 6.79 µM
inactive: [1] | [8] | [10]

O=[N+]([O-])c1ccc(O)cc1
inactive: all assays above

COCC(C)O (stereo not given)
inactive: all assays above

c1ccc2c(c1)Cc1ccccc1-2
not listed: [7]
inactive: all other assays above

CCCCC(CC)COC(=O)CCCCC(=O)OCc1ccccc1 (stereo not given)
inactive: all assays above

CC1=C(/C=C/C(C)=C/C=C/C(C)=C/C(=O)O)C(C)(C)CCC1
active: [1] 26.3 µM | [2] 20 µM | [8] 2.7 µM
inactive: all other assays above

OC1CCCCC1
active: [10] 14.8 µM
inactive: all other assays above

O=C(O)Cc1cc(I)c(Oc2cc(I)c(O)c(I)c2)c(I)c1
active: [1] 19.5 µM | [2] 2.73 µM | [3] 9.13 µM | [4] 8.3 µM | [5] 4.21 µM | [7] 10.4 µM | [8] 21.7 µM | [9] 4.84 µM
inactive: [10]

CC(C)(C)CC(C)(C)c1ccc(O)c(-n2nc3ccccc3n2)c1
inactive: all assays above

O=c1c(-c2ccc(O)cc2)coc2cc(O)ccc12
inactive: all assays above

Nc1cccc2c(N)cccc12
inactive: all assays above

CN1CCN(c2ccccc2/C=C2\SCCN(c3ccc(Cl)c(Cl)c3)C2=O)CC1
active: [2] 30.4 µM | [4] 29.3 µM | [5] 33.3 µM | [6] 30.4 µM | [9] 25.7 µM
inactive: [1] | [8] | [10]

CCOC(=O)CC(O)(CC(=O)OCC)C(=O)OCC
inactive: all assays above
